Experimental data: PubChem BioAssay AID588519 (ICCB-Longwood Screening Facility, Harvard Medical School, 2011)
The campaign covered roughly 150,000 compounds. About 1,000 (0.67%) were called active. This is one part of a sample in which actives are shown more often than they occur. Cut-off read from the data, not from the text of the source: active = % elongation below about 90%; inactive = the rest, inconclusive results apart.

Target: Genome polyprotein (Poliovirus type 1 (strain Mahoney)) (UniProt P03300)
Experiment: poliovirus RdRp elongation inhibitors, primary screen, biochemical, fluorescence polarization, total intensity (AID 588519); for z-score: compound at 16.7 µg/mL
Conditions: poliovirus polymerase elongation, stronger effect = lower value; for % elongation: compound at 16.7 µg/mL; for z-score: measured here: FP z-score
[1] = measured here: total intensity read-out

Sequence of Genome polyprotein (Poliovirus type 1 (strain Mahoney)) (P03300 1749-2209 limits assumed): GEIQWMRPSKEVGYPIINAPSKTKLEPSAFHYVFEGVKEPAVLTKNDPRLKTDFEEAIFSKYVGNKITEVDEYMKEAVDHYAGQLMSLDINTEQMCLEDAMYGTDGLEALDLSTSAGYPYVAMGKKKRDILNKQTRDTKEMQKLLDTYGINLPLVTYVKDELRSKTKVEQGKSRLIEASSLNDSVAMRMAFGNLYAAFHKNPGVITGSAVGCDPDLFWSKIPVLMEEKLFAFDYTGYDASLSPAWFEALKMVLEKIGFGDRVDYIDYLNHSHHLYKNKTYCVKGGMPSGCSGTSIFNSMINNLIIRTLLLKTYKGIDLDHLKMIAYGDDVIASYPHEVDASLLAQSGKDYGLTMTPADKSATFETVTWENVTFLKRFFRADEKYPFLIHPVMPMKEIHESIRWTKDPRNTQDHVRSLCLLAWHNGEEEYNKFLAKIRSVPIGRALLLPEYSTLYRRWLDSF

Row | Structure (SMILES) | % elongation | z-score | % elongation [1]
1 | CC(C)n1c(-c2ccncc2)n[nH]c1=S | 102% (inactive) | 0.7 | 103%
2 | CC(C)Sc1n[nH]c(=S)n1N | 83% (active) | -1.9 | 88%
3 | Sc1ccc2ccccc2c1 | 90% (active) | -1.5 | 91%
4 | CC(C)(C)C1C/C(=C/c2ccco2)C(=O)/C(=C/c2ccco2)C1 (centres undefined) | 76% (inactive) | -3.3 | 189%
5 | C=C(C)CNC(=S)NN | 83% (active) | -1.3 | 86%
6 | N#Cc1c(/N=C/c2c(O)[nH]c(=O)[nH]c2=O)sc2c1CCC2 | 110% (inactive) | 1.2 | 130%
7 | CCC1CN2CCC34c5ccccc5NC3C(C)C1CC24 (centres undefined) | 101% (inactive) | 0.3 | 104%
8 | Cc1ccccc1CN1CCCN(Cc2ccccc2)S1(=O)=O | 103% (inactive) | 0.1 | 99%
9 | CCOc1ccccc1CNC(=O)Cn1ncc2c([nH]c3ccccc32)c1=O | 102% (inactive) | -0.4 | 103%
10 | O=C(CN1C(=O)c2ccccc2C1=O)NN1C(=O)CSC1=S | 97% (inactive) | -0.8 | 106%
11 | CC(=O)Nc1ccc(NC(=O)C(C)OC(=O)Cc2c[nH]c3ccccc23)cc1 (centres undefined) | 105% (inactive) | 0 | 108%
12 | C=CCn1ccc2c(OCC(=O)c3ccccc3)cccc2c1=O | 104% (inactive) | 0.6 | 101%
13 | O=C(CSc1nc2c(c(=O)[nH]1)CN(Cc1ccc3c(c1)OCO3)CC2)Nc1cc(F)ccc1F | 108% (inactive) | 0 | 107%
14 | CC(=O)OC[C@H]1O[C@@H](NC(=S)NN)[C@H](OC(C)=O)[C@@H](OC(C)=O)[C@@H]1OC(C)=O | 103% (inactive) | 0.3 | 96%
15 | Cc1cc(SCc2ccccc2)nc2ccccc12 | 103% (inactive) | 0.4 | 102%
16 | O=C(Cc1ccccc1)Nc1sc2c(c1C(=O)Nc1ccc(Br)cc1)CCC2 | 102% (inactive) | -0.1 | 106%
17 | CCOc1ccccc1NC(=O)Cn1c2ncccc2c(=O)n1-c1ccc(C)c(C)c1 | 107% (inactive) | 0 | 105%
18 | CCOC(=O)C1(C(=O)OCC)C(c2ccccc2)CC(=O)CC1c1ccccc1 (centres undefined) | 99% (inactive) | -0.3 | 96%
19 | COc1cccc(CN2CCc3nc(SCC(=O)Nc4ccccc4)[nH]c(=O)c3C2)c1 | 107% (inactive) | -0.1 | 111%
20 | COc1ccc(CN2CNc3c(c(C)nn3-c3ccccc3)C2)cc1 | 100% (inactive) | -1 | 106%
21 | COc1nc(NCCO)nc(Nc2ccc(I)cc2C)n1 | 99% (inactive) | -1.2 | 94%
22 | Cc1cc(=O)[nH]c(SC(C)C(=O)NC2CCCCC2)n1 (centres undefined) | 99% (inactive) | -0.4 | 103%
23 | NC[C@@H]1O[C@H](O[C@@H]2[C@@H](CO)OC(O[C@@H]3[C@@H](O)[C@H](N)C[C@H](N)[C@H]3OC3O[C@H](CN)[C@@H](O)[C@H](O)[C@H]3N)[C@@H]2O)[C@H](N)[C@@H](O)[C@@H]1O (some centres undefined) | 87% (active) | -1.4 | 78%
24 | CCc1cc(=O)oc2c(C)c3c(cc12)CN(Cc1ccccc1)CO3 | 100% (inactive) | -0.7 | 104%
25 | Cc1ccc(O)c(NC(=O)c2cccs2)c1 | 99% (inactive) | -0.7 | 108%

Row | Structure (SMILES) | % elongation | z-score | % elongation [1]
26 | CCN(CC(=O)Nc1ccc(S(=O)(=O)N2CCCC2)cc1)CC(=O)Nc1cccc(OC)c1 | 89% (active) | -1.2 | 88%
27 | Cc1ccc2nc(C)cc(Nc3ccccc3)c2c1 | 101% (inactive) | -0.1 | 105%
28 | Cc1ccc(NC(=S)Nc2ccc(C)cc2)cc1 | 76% (active) | -4.1 | 82%
29 | CNC(=O)C1Cc2cc(S(=O)(=O)N3CCCC3)ccc2N1C(C)=O (centres undefined) | 99% (inactive) | -1.3 | 103%
30 | CN1CCc2c(c(S)[nH]c(=S)c2C#N)C1 | -17% (active) | -18.2 | 48%
31 | Cc1ccc(NC(=O)COc2ccccc2O)cc1C | 103% (inactive) | 0.1 | 104%
32 | C=CCSc1nnc(NC(=O)CCNS(=O)(=O)c2ccccc2)s1 | 103% (inactive) | 0.2 | 107%
33 | CCSc1nsc(SCC)c1C(=O)O | 88% (active) | -1.5 | 96%
34 | O=C(C1CCN(S(=O)(=O)c2ccc3[nH]c4c(c3c2)CCCCC4)CC1)N1CCCC1 | 100% (inactive) | -1 | 97%
35 | COc1cc(OC)c(N(C)C(=O)c2ccc3c(=O)n4c(nc3c2)CCCCC4)cc1Cl | 105% (inactive) | 0.9 | 109%
36 | O=C(Nc1sc2c(c1C(=O)NCCc1ccccc1)CCC2)c1ccco1 | 103% (inactive) | 0.4 | 105%
37 | CC[n+]1c(C)n(-c2ccccc2)c2ccc(N)cc21 | 102% (inactive) | 0.2 | 106%
38 | N#CSc1ccc(N)c(Br)c1 | 75% (active) | -3.8 | 83%
39 | CSc1ccc(/C=N/NC(N)=S)cc1 | 98% (inactive) | -0.7 | 63%
40 | CCOC(=O)C1=C(C)NC(=O)NC1c1c(Cl)nc2c(C)cccn2c1=O (centres undefined) | 104% (inactive) | 0 | 109%
41 | Cc1ccccc1CN1CCN(CC(=O)NCc2cccs2)C1=O | 98% (inactive) | -0.7 | 103%
42 | COc1ccc(-c2cc(C(=O)Nc3sc4c(c3C(N)=O)CCCC4)no2)cc1 | 100% (inactive) | -0.5 | 102%
43 | Cc1ccc(NC2=C/C(=N/S(=O)(=O)c3ccc(F)cc3)c3ccccc3C2=O)cc1C | 102% (inactive) | 0.1 | 106%
44 | CS(=O)(=O)C1=NSC2=NC(=O)/C(=C\c3ccco3)C(=N)N21 | 66% (active) | -10.9 | 23%
45 | Cc1cc(C(=O)COC(=O)c2ccc(S(=O)(=O)NCc3ccco3)cc2)c(C)n1C | 101% (inactive) | -0.2 | 100%
46 | O=C(Nc1ccccc1)C(=S)Nc1ccccc1 | 87% (active) | -1.9 | 88%
47 | COC(=O)c1c(NC(=O)c2cccs2)sc2c1C(C(=O)OC)CC2 (centres undefined) | 99% (inactive) | -0.7 | 97%
48 | CCN1CCN(C(=O)C2CCCCC2C(=O)O)CC1 (centres undefined) | 102% (inactive) | 0 | 103%
49 | NCC1OC(OC2C(N)CC(N)C(O)C2O[C@@H]2O[C@H](CO)[C@H](O)C2O)C(N)C(O)C1O (some centres undefined) | 99% (inactive) | -0.1 | 103%
50 | NC(=O)c1cccc(N2C(=O)c3ccccc3C2=O)c1 | 105% (inactive) | 0.2 | 102%

Row | Structure (SMILES) | % elongation | z-score | % elongation [1]
51 | O=c1[nH]c(CN2CCCC2c2ccc3c(c2)OCCO3)nc2cc(Cl)ccc12 (centres undefined) | 102% (inactive) | 0 | 104%
52 | CCn1c(=O)c(=O)n(CC)c2cc(N3CCCCC3)c(NC(=O)c3cccc(F)c3)cc21 | 104% (inactive) | -0.3 | 107%
53 | CCSc1nnc(NC(=O)/C=C/c2ccc3c(c2)OCCO3)s1 | 85% (active) | -3.6 | 91%
54 | COc1ccc(OC)c(C(=O)c2ccc(C(=O)O)cc2)c1 | 102% (inactive) | 0.4 | 100%
55 | O=C(Nc1ccccc1I)C1CCCO1 (centres undefined) | 101% (inactive) | 0.2 | 100%
56 | O=C(O)c1ccc2nc[nH]c2c1 | 100% (inactive) | -0.4 | 108%
57 | O=C(O)CCCN1C(=O)/C(=C2\SC(=S)N(CCCC(=O)O)C2=O)SC1=S | 88% (active) | -4.7 | 86%
58 | CCN(C(=O)CSc1nnc2scc(-c3cccc(OC)c3)n12)c1ccccc1 | 103% (inactive) | 0.2 | 100%
59 | CC(C)c1ccc(C2CC(=O)N3CN(C4CCCCC4)CSC3=C2C#N)cc1 (centres undefined) | 81% (active) | -3.5 | 82%
60 | COc1ccc(S(=O)(=O)NCCSc2nnnn2-c2ccccc2)cc1 | 75% (active) | -7.9 | 73%
61 | O=C(/C=C/c1c(Cl)nc2sccn12)NCc1ccc2c(c1)OCO2 | 97% (inactive) | -0.6 | 102%
62 | CCn1c(=O)c(=O)n(CC)c2cc(N3CCCCC3)c(NC(=O)c3ccccc3)cc21 | 101% (inactive) | 0.2 | 102%
63 | Cc1cc(/C=C/C(=O)N2CCCC2c2cccs2)c(C)n1Cc1ccco1 (centres undefined) | 104% (inactive) | 0.6 | 98%
64 | CC(C)c1ccc(NC(=O)Cn2c3ncccc3c(=O)n2-c2ccccc2)cc1 | 33% (active) | -5.2 | 49%
65 | O=c1c(Cl)c(NC2CC2)cnn1-c1ccccc1 | 102% (inactive) | 0.2 | 103%
66 | COc1ccc(O)c(C(=O)c2cnn(C(=O)c3ccc4c(=O)n5c(nc4c3)CCC5)c2)c1 | 104% (inactive) | 0.1 | 108%
67 | CCC(=O)Nc1ccc(C(=O)n2nnc3ccccc32)cc1 | 104% (inactive) | 1 | 102%
68 | CCC(C)NC(=O)C1c2ccccc2C(=O)N1Cc1ccccc1 (centres undefined) | 102% (inactive) | 0.2 | 102%
69 | O=C(c1ccccc1)N1CCN(c2cccc(Cl)c2)CC1 | 100% (inactive) | -0.3 | 95%
70 | Fc1ccc(NC(=S)N2CCN=C2Nc2ccc(F)cc2)cc1 | 87% (active) | -5.7 | 82%
71 | CS(=O)(=O)Nc1ccc2c(c1)COC2=O | 102% (inactive) | 0 | 102%
72 | CSC(=S)Nc1ccc(C)cc1 | 100% (inactive) | 0.1 | 104%
73 | CC1(C)CC(=O)C=C(Nc2sc3c(c2C#N)CCCC3)C1 | 98% (inactive) | -1 | 97%
